This is a sample that favours compounds with a hit; in the whole collection about 9.2% have one here.
ELG1 repair inh: inhibitors of ELG1-dependent DNA repair in HEK293T cells. actives 2.3% (n = 330,000). HEK293T ELG1-luciferase reporter, luminescence, 16 h; DNA damage induced by 5-fluorouridine. Potency, µM (series often up to 46.1 µM), without a hit: at the top dose activity change, negative = inhibition, usual class: inhibitors. AID 504467; note: % is set by controls: 0 for no effect and ±100 for the full control effect; nearly all actives have a fitted effect of over 55% in size
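5-Fluorouridine DNA damage + compound/DMSO, 2,000 cells/well, 16 h, 37 °C/5% CO2. ONE-Glo, 30 min RT, luminescence. Readout = decrease in reporter signal.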
FLuc counter: inhibits or activates purified firefly luciferase, miR-21 counter-screen; P08659; purified FLuc, Km substrates, luminescence inhibition; Potency, µM (highest dose often 57.5 µM), for inactives: top-dose activity change, negative = inhibition, usual class: inhibitors; actives 6.9% (n = 360,000);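 note: plate controls were vehicle for no effect and reference inhibitor for full effect; nearly all actives have a fitted effect of over 55% in size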
Target sequence (P08659 whole entry, looked up): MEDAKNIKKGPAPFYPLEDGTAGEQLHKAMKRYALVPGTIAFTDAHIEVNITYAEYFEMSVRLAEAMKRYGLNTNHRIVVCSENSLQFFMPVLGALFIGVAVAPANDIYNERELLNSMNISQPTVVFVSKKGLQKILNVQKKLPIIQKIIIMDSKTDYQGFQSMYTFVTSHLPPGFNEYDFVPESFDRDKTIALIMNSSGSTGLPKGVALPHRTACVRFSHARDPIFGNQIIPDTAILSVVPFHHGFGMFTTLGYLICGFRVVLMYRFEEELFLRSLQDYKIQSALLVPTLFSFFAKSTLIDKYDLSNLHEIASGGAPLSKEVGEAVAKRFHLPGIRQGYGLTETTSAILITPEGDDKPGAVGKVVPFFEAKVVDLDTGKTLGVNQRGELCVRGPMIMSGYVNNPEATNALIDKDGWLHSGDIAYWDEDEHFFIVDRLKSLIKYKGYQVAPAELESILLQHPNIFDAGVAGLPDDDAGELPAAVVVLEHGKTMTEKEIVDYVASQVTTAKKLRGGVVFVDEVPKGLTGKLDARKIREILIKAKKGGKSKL
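Purified P. pyralis luciferase, 10 nM final, with Km-level 10 uM D-luciferin and 10 uM ATP in 50 mM Tris acetate pH 7.5, 10 mM Mg acetate, 0.01% Tween-20, 0.05% BSA; 6-point qHTS titration about 60 µM downward; luminescence read.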
SMN2 splice enh: increases expression of the SMN2 splice variant; HEK293 SMN2-luciferase splicing reporter, luminescence, 30-36 h; Potency, µM (doses to about 46.1 µM), without a hit: at the top dose activity change, positive = activation, actives largely listed as activators; actives 2.8% (n = 210,000); note: % of control where 0% means no effect; nearly all actives have a fitted effect of over 55% in size
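HEK293 cells carry an SMN2 […]–luciferase reporter in which exon 7 inclusion puts luciferase in frame. Cells were plated 10-12 h before compound addition, then incubated 30-36 h at 37C. ONE-Glo luminescence was read; sodium butyrate at 4.5 mM final served as control.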
NPC1 promoter act: activates the NPC1 promoter; Potency, µM (titrated, usually from 9.22 µM), without a hit: at the top dose activation, most hits filed as activators; Huh7 NPC1 promoter luciferase reporter, 24 h; actives 2.4% (n = 320,000); AID 485313; note: % of control where 0% means no effect; nearly all actives have a fitted effect of over 60% in size
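Cells: Huh7 expressing luciferase under the NPC1 promoter, 1500/well. Seeded 2 h, compound added, incubated 24 h at 37 °C. Luciferase reagent, 10 min ambient, then luminescence.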
Rab9 promoter act: Rab9 promoter activation. Huh7 Rab9 promoter-luciferase reporter, luminescence, 24 h. Potency, µM (top dose mostly 9.22 µM), for inactives: top-dose activation, negative = inhibition, usual class: activators. actives 2.8% (n = 320,000). AID 485297; note: % of control where 0% means no effect; nearly all actives have a fitted effect of over 60% in size
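Luminescence from Amplite-detected luciferase (10 minutes, ambient) reports Rab9 promoter activation. Before that, stable Rab9-luciferase Huh7 cells (1500/well, reduced-serum OP-MEM I plus 10% FBS) were exposed to compound for 24 hours at 37C.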
ELG1 genotox: inducers of genotoxicity in HEK293T ELG1-luciferase cells; actives 1.3% (n = 330,000); HEK293T ELG1-luciferase reporter, luminescence, 16 h; Potency, µM (doses to about 46 µM), without a hit: at the top dose activity change, positive = activation, most hits filed as activators; AID 504466; note: % of control where 0% means no effect; nearly all actives have a fitted effect of over 60% in size
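After overnight (16 hr) compound treatment at 37 °C, ELG1-luciferase HEK293T cells were lysed with ONE-Glo; luminescence quantified 30 min later at room temperature.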
Active calls of the source: *; ? = inconclusive; nt = not tested or not shown. Calls come from the whole dose curve; as a rule, active = well fitted curve in the direction sought with a large enough effect; inconclusive = small, poorly fitted or top-dose-only effect, or another doubt; inactive = no such curve, though single readings can be large; an effect the other way counts as inactive or inconclusive. Potency is the fitted concentration of half-maximal effect.

SMILES	ELG1 repair inh	FLuc counter	SMN2 splice enh	NPC1 promoter act	Rab9 promoter act	ELG1 genotox
Cc1nn(-c2ccccc2)c(Cl)c1/C=N/NC(=O)c1ccco1	?	3.79µM*	22.4µM*	3.16µM*	2.51µM*	?
CC(CCc1ccccc1)NC(=O)c1ccc(F)cc1 (stereo not drawn)	19.9%	1.5%	nt	-2.4%	-3.0%	3.6%
CCCCc1ccc(NC(=O)CSCc2cc(=O)[nH][nH]2)cc1	6.4%	12µM*	15.8%	-3.0%	-2.4%	3.8%
CCOC(=O)c1c(NC(=O)/C=C/C(=O)O)sc(C)c1-c1ccc(C(C)(C)C)cc1	11.6µM*	?	-64.8%	-7.4%	-5.1%	-2.8%
O=C(Nc1ccsc1C(=O)NC1CCCCC1)c1ccc(F)cc1	-3.3%	-10.0%	-15.6%	-3.8%	-3.4%	9.6%
CCc1ccc(NC(=O)CSc2nc3c([nH]c4ccccc43)c(=O)n2C)cc1	nt	0.2%	nt	nt	nt	nt
CCC(C)Nc1ncnc2c1cnn2-c1ccc(F)cc1 (stereo not drawn)	nt	6.75µM*	nt	nt	nt	nt
COc1ccc([C@@H](OC)[C@@]2(Cc3ccc(O)cc3)N=C(N)N(C)C2=O)cc1	9.9%	-2.2%	nt	1.9%	-7.3%	-0.3%
O=C(Nc1ccc2c(c1)OCO2)c1ccc2nc[nH]c2c1	?	21.3µM*	?	?	3.55µM*	16.4µM*
CCOc1cc(/C=C/c2cc(C(=O)O)c3ccccc3n2)ccc1OC	?	1.35µM*	22.4µM*	?	?	?
CCCCN(C(=O)CSc1nc2ccccc2n1CC)C1CCS(=O)(=O)C1 (stereo not drawn)	?	5.7%	nt	-1.1%	-5.1%	-1.4%
CCn1c(=O)c2sccc2n2c(CCC(=O)Nc3ccc(C(C)C)cc3)nnc12	nt	-8.9%	-0.9%	nt	nt	nt
CC(=O)NCCc1nc2cc(NC(=O)Nc3ccccc3)ccc2n1C	?	6.75µM*	nt	2.24µM*	3.98µM*	?
Cc1ccc(NC(=O)Cn2c(=O)c(C)nc3ccccc32)cc1	8.4%	-1.2%	4.8%	-1.5%	-2.4%	1.6%
CN(C)c1ccc(-c2nc3cnccn3c2Nc2ccc3c(c2)OCCO3)cc1	?	10.7µM*	nt	?	?	17.6%
COc1ccc(C2c3c(oc4ccc(Cl)cc4c3=O)C(=O)N2CCCN(C)C)cc1OC (stereo not drawn)	nt	-2.3%	nt	nt	nt	nt
Cc1ccc(-n2nc(-c3ccccc3)c3cnc4cc5c(cc4c32)OCO5)cc1C	nt	2.0%	-5.1%	nt	nt	nt
Oc1ccccc1/C=N/c1c(-c2ccco2)nc2ccccn12	?	26.9µM*	3.0%	?	?	?
CS(=O)(=O)c1ccc(C(=O)Nc2ccc(N3CCCCC3)cc2)c(Cl)c1	?	-6.1%	3.7%	-4.5%	-3.5%	15.4%
Cc1ccc(Cn2c(CNC(=O)Cc3cccc([N+](=O)[O-])c3)nc3cccnc32)cc1	nt	-5.1%	nt	nt	nt	nt
O=C(CSc1oc(-c2ccc(F)cc2)nc1S(=O)(=O)c1ccc(Cl)cc1)c1ccccc1	nt	2.0%	-4.6%	nt	nt	nt
CC(=O)Nc1ccc(C)cc1	-0.2%	-0.4%	-0.1%	0.3%	0.9%	3.7%
Cc1ccc(N=C2C(=O)Nc3ccc(C)c(Br)c32)cc1	14.4%	12µM*	nt	2.4%	0.1%	-2.6%
CN1CCOc2ccc(S(=O)(=O)N3CCN(S(=O)(=O)c4c(F)cccc4F)CC3)cc21	nt	21.3µM*	nt	?	?	nt
CC(C)(C)c1ccc(/C=C/C(=O)Nc2nncs2)cc1	?	0.953µM*	?	0.794µM*	0.708µM*	2.59µM*
N#C/C(=C\c1c(Cl)cccc1Cl)c1nc2ccccc2[nH]1	0.0%	?	nt	3.7%	-1.7%	-3.6%
Cc1ccc(CNc2nc3ccccc3n2C)o1	?	?	nt	?	2µM*	?
CCc1ccc(Nc2nnc(-c3cc4cc(OC)ccc4oc3=O)s2)cc1	nt	-3.7%	nt	nt	nt	nt
Clc1ccc(OCc2cn3ccccc3n2)c2ncccc12	?	12µM*	nt	3.55µM*	2.82µM*	?
